Measured values taken from PubChem BioAssay (Tox21).
Inconclusive results are not listed. Calls of active or inactive are those of the source. Unless noted, the call rests on the fitted dose curve.

Tests used:
[1] = Nuclear factor erythroid 2-related factor 2/antioxidant responsive element (Nrf2/ARE) small molecule agonists: qHTS cell viability counter screen in human keratinocytes (AID 1919968; active means well fitted curve in the direction sought with a large enough effect in the repeat runs; an effect the other way counts as inactive or inconclusive; further: nearly all actives have a fitted effect of over 55% in size; further: potency means the concentration at half of the fitted maximal effect)
Summary of the method: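 Fluorescence read-out from CellTiter-Fluor after 1 h at 37 C. Wells held HaCaT-derived ARE-luciferase reporter cells (1,500/well) treated 23 h with DMSO-dissolved compounds. Run in the same wells as the luciferase agonist read.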

[2] = Nuclear factor erythroid 2-related factor 2/antioxidant responsive element (Nrf2/ARE) small molecule agonists: luciferase reporter gene qHTS assay in human keratinocytes (AID 1919969); further: nearly all actives have a fitted effect of over 35% in size; further: potency means the concentration at half of the fitted maximal effect
[3] = target: Gonadotropin-releasing hormone receptor (Homo sapiens) (UniProt P30968); test: Human gonadotropin-releasing hormone receptor (GnRHR) small molecule agonists, calcium flux assay in GnRHR-HEK293 cells (AID 1920063); further: nearly all actives have a fitted effect of over 35% in size
Summary of the method: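 Calcium-dye fluorescence, Ex/Em=480/540, recorded every 1 sec over 3 min after compound addition to GnRHR-HEK293 cells. Cells had been seeded 18 hours earlier and dye-loaded for 1 hour at 37 C. Fifteen concentrations, triplicates.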

[4] = target: KiSS-1 receptor (Homo sapiens) (UniProt Q969F8); test: Human kisspeptin (KISS1R) small molecule agonists, calcium flux assay in KISS1R-HEK293 cells (AID 1920064; active means well fitted curve in the direction sought with a large enough effect in the repeat runs; an effect the other way counts as inactive or inconclusive)
Summary of the method: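 Calcium flux read-out: kinetic fluorescence at Ex/Em=480/540, 1 s intervals over 3 min, after pin-tool compound addition to dye-loaded KISS1R-HEK293 cells. Fifteen concentrations, triplicates.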

[5] = G protein-coupled receptor (GPCR) small molecule agonists, calcium flux assay: HEK293 wild type cell line counter screen (AID 1920065)
Summary of the method: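 Agonist mode; 18 h seeding at 37 C, 1 h dye load at 37 C; compounds pinned from DMSO, ATP as positive control; kinetic fluorescence 480/540 nm, 3 min, 1 s reads; 15 concentrations, triplicate.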

[6] = p53 small molecule agonists, cell-based qHTS assay with human liver microsomes (AID 1963577);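 further: p53 response element beta-lactamase reporter cells with liver microsomes plus NADPH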
Summary of the method: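 p53RE-bla cells; 5 h settle, 37 C/5% CO2; cpd + HLM 0.5 mg/mL + NADPH 0.5 mg/mL (final); 16 h 37 C; LiveBLAzer 2 h RT dark; fluorescence readout.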

[7] = p53 small molecule agonists, cell-based qHTS assay with rat liver microsomes (AID 1963578)
Summary of the method: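 Rat liver microsome activation: microsomes 0.5 mg/mL, NADPH 0.5 mg/mL final; p53RE-bla cells, 16 h 37 C; LiveBLAzer readout, 2 h RT dark.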

[8] = p53 small molecule agonists, cell-based qHTS assay with rat liver microsomes: qHTS cell viability counter screen (AID 1963580); further: nearly all actives have a fitted effect of over 45% in size
Summary of the method: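 Rat liver microsome (0.5 mg/mL final) and NADPH (0.5 mg/mL final) co-incubation with compounds for 16 h at 37 C on HCT-116 p53RE-bla cells; cytotoxicity taken from intracellular ATP luminescence.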

[9] = target: 5-hydroxytryptamine receptor 2A (Homo sapiens) (UniProt P28223); test: 5-hydroxytryptamine receptor 2A (HTR2A) small molecule antagonists, cell-based qHTS assay (AID 1963586); further: nearly all actives have a fitted effect of over 45% in size; further: potency means the concentration at half of the fitted maximal effect
Summary of the method: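 CHO cells stably expressing human HTR2A were plated for 18 h at 37 C, then loaded with calcium dye for 1 h. Compounds were preincubated 5 min at room temperature before DOI (4 nM solution) was added. Kinetic fluorescence was read for 3 min.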

[10] = target: 5-hydroxytryptamine receptor 2A (Homo sapiens) (UniProt P28223); test: 5-hydroxytryptamine receptor 2A (HTR2A) small molecule agonists, cell-based qHTS assay (AID 1963587); further: nearly all actives have a fitted effect of over 30% in size; further: potency means the concentration at half of the fitted maximal effect
Summary of the method: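 Kinetic calcium-flux fluorescence (2 min, 1 sec intervals) after compound addition in agonist mode. HTR2A-CHO cells were cultured 18 h, then dye-loaded 1 h at 37 C.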

[11] = target: Muscarinic acetylcholine receptor M1 (Homo sapiens) (UniProt P11229); test: Cholinergic receptor muscarinic 1 (CHRM1) small molecule antagonists, cell-based qHTS assay (AID 1963588); further: nearly all actives have a fitted effect of over 40% in size
Summary of the method: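 Compounds were tested at 15 concentrations in three independent runs. Dye-loaded CHRM1-CHO cells were exposed 5 min at room temperature before stimulation by acetylcholine added at 50nM. Intracellular calcium was read kinetically on FDSS for 3 min.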

[12] = target: Muscarinic acetylcholine receptor M1 (Homo sapiens) (UniProt P11229); test: Cholinergic receptor muscarinic 1 (CHRM1) small molecule agonists, cell-based qHTS assay (AID 1963589); further: nearly all actives have a fitted effect of over 35% in size
Summary of the method: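 Calcium flux read-out: kinetic fluorescence at 1 sec intervals after pin-tool compound addition to dye-loaded CHRM1-CHO cells (human M1). Agonist mode; 15 concentrations tested in triplicate independent runs.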

[13] = target: Beta-2 adrenergic receptor (Homo sapiens) (UniProt P07550); test: Adrenergic beta2 receptor (ADRB2) small molecule antagonists, cell-based qHTS assay (AID 1963592); further: series mostly up to about 92 µM; nearly all actives have a fitted effect of over 50% in size
Summary of the method: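 Assay format: CHO-ADRB2 cells, 18-20hr seeding at 37C/5% CO2, then compound plus 1nM isoproterenol agonist mix for 0.5hr RT. Homogeneous time-resolved fluorescence cAMP detection after 1hr, expressed as 665/615 nm ratio.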

[14] = target: D(2) dopamine receptor (Homo sapiens) (UniProt P14416); test: Dopamine D2 receptor (DRD2) small molecule agonists, cell-based qHTS assay (AID 1963594); further: nearly all actives have a fitted effect of over 35% in size; further: potency means the concentration at half of the fitted maximal effect
Summary of the method: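 cAMP accumulation in DRD2-HEK293 cells measured by HTRF after 1 h detection; compounds added 10 min before NKH477 (200nM […]) forskolin-analogue stimulation, 30 min at room temperature, with Ro20-1724 present at 0.1 mM final.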

[15] = target: D(2) dopamine receptor (Homo sapiens) (UniProt P14416); test: Dopamine D2 receptor (DRD2) small molecule antagonists, cell-based qHTS assay (AID 1963595; active means well fitted inhibition curve with a large enough effect in the signal ratio in the repeat runs, with a control signal flat; the % refers to the signal ratio)
Summary of the method: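 HTRF cAMP read-out at 665 and 620 nm emission (340 nm excitation). Antagonist mode: compounds were tested against 12 nM quinpirole in DRD2-HEK293 cells, with 200 nM NKH477 raising cAMP and 0.1 mM Ro20-1724 blocking its breakdown.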

[16] = p53 small molecule agonists, cell-based qHTS assay: qHTS cell viability counter screen (AID 1963581); further: nearly all actives have a fitted effect of over 45% in size
Summary of the method: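 Cytotoxicity read-out: ATP-based luminescence (CellTiter-Glo, 30 min RT) measured in the same wells as the p53 reporter assay, HCT-116 p53RE-bla cells, 16 h compound exposure at 37 C.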

[17] = p53 small molecule agonists, cell-based qHTS assay (AID 1963582; active means well fitted activation curve with a large enough effect in the signal ratio in the repeat runs, not every such curve was filed as active; the % refers to the signal ratio; further: potency means the concentration at half of the fitted maximal effect)
Summary of the method: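 Fluorescence intensity read-out of a beta-lactamase reporter under a p53 response element. Cells were exposed to DMSO-dissolved compounds for 16 h at 37 C, then developed with FRET substrate for 2 h at RT.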

[18] = cAMP Responsive Elements (CRE) small molecule agonists, cell-based qHTS assay (AID 1963590)
Summary of the method: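 Beta-lactamase reporter readout: LiveBLAzer B/G FRET substrate, 2 h at room temperature, added after 3 h compound treatment of CRE-bla HEK 293T cells at 37 C/5% CO2.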

[19] = cAMP Responsive Elements (CRE) small molecule antagonists, cell-based qHTS assay (AID 1963591; active means well fitted inhibition curve with a large enough effect in the signal ratio in the repeat runs, not every such curve was filed as active; the % refers to the signal ratio)
Summary of the method: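 HEK293T CRE-bla; 18 h preincubation; compound pin-transfer; NKH477 0.25 uM final, 3 h, 37 C; LiveBLAzer FRET substrate 2 h RT.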

[20] = target: Beta-2 adrenergic receptor (Homo sapiens) (UniProt P07550); test: Adrenergic beta2 receptor (ADRB2) small molecule agonists, cell-based qHTS assay (AID 1963593);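 further: CHO cells stably overexpressing human ADRB2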
Summary of the method: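 CHO cells stably over-expressing ADRB2 were plated overnight at 37C, then dosed with compounds plus a stimulation mix containing 100uM IBMX and 25uM Ro-20-1724 for 0.5hr at room temperature. cAMP was measured by HTRF competition, 1hr.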
On the % scale 0 is the no-effect control and ±100 the full control effect.

Chain of 5-hydroxytryptamine receptor 2A (Homo sapiens) (P28223 whole entry, looked up): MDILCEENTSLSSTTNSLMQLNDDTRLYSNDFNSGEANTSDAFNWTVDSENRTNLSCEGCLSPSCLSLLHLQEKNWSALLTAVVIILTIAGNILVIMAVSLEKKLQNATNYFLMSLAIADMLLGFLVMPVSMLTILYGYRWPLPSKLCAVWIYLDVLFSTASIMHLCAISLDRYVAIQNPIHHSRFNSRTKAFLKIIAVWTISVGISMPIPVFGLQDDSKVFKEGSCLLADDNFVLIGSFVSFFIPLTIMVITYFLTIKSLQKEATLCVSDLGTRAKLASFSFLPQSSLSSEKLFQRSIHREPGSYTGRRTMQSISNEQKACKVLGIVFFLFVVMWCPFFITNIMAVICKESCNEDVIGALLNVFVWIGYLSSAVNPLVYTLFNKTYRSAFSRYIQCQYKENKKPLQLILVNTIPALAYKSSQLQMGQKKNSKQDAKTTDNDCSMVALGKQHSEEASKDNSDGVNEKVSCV
Chain of Gonadotropin-releasing hormone receptor (Homo sapiens) (P30968 whole entry, looked up): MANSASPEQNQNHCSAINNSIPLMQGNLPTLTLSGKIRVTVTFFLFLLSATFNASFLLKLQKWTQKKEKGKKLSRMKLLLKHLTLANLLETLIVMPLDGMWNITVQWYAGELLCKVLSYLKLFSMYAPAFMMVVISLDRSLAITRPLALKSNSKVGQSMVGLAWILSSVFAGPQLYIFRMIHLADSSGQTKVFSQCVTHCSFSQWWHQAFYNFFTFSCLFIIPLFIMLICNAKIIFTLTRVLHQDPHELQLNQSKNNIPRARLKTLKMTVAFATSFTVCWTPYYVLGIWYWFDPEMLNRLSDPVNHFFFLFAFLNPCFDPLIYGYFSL
Chain of D(2) dopamine receptor (Homo sapiens) (P14416 whole entry, looked up): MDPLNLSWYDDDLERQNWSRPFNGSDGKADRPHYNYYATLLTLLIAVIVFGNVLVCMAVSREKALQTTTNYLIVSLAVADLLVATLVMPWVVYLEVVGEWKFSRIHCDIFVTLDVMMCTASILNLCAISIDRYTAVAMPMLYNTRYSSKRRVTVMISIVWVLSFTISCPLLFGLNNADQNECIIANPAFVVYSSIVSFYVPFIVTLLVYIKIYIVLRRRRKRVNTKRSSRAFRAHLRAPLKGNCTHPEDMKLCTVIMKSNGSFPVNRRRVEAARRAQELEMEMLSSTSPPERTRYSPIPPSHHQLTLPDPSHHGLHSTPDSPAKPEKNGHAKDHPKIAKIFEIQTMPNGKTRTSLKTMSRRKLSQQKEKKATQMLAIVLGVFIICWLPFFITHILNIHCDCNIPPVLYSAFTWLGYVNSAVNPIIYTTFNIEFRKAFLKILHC
Chain of Beta-2 adrenergic receptor (Homo sapiens) (P07550 whole entry, looked up): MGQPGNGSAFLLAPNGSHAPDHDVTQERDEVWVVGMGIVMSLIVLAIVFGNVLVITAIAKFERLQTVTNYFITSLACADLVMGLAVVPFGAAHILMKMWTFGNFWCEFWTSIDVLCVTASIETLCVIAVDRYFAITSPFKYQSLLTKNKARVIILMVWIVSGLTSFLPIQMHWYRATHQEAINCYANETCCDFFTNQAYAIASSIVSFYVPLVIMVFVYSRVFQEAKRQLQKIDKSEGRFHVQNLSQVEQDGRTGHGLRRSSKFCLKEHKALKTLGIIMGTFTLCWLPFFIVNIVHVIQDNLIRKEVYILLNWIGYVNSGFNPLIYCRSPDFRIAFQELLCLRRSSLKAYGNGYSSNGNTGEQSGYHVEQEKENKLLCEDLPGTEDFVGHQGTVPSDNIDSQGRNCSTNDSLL
Chain of Muscarinic acetylcholine receptor M1 (Homo sapiens) (P11229 whole entry, looked up): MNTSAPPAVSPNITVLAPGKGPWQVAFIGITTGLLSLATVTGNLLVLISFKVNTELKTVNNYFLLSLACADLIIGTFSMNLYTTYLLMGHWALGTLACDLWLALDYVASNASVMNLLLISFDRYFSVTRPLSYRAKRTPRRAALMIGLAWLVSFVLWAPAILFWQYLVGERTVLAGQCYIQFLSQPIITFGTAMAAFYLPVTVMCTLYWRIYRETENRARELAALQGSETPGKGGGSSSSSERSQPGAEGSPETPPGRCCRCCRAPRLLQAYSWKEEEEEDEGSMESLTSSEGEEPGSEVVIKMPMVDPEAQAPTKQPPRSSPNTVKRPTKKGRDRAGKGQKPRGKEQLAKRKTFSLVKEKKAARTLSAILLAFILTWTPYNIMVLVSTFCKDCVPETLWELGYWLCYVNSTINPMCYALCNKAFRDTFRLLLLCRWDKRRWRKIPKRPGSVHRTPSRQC
Chain of KiSS-1 receptor (Homo sapiens) (Q969F8 whole entry, looked up): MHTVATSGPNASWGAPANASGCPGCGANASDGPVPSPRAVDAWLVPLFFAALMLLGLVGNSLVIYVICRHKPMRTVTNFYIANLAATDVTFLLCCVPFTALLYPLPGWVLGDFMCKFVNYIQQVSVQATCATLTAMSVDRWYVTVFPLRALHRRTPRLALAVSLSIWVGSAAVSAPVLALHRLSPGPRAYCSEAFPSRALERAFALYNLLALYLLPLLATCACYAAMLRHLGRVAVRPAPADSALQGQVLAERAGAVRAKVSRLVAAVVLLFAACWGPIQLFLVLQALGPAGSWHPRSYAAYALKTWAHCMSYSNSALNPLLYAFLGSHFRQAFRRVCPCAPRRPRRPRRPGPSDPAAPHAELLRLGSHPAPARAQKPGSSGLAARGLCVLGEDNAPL

CC(C)(c1cc(Br)c(OCCO)c(Br)c1)c1cc(Br)c(OCCO)c(Br)c1
inactive: Potency [2] | Potency [3] | outcome [4] | outcome [5] | Potency [6] | Potency [7] | Potency [8] | Potency [9] | Potency [10] | Potency [11] | Potency [12] | Potency [13] | Potency [14] | Potency [15]
active: Potency [1] 37.7 µM

CN(C)CCN1CCN(c2cccc(Cl)c2)C1=O
inactive: Potency [1] | Potency [2] | Potency [3] | outcome [4] | outcome [5] | Potency [6] | Potency [7] | Potency [16] | Potency [17] | Potency [10] | Potency [12] | Potency [18] | Potency [19] | Potency [13]
active: Potency [9] 1.83 µM | Potency [14] 13.3 µM

O=c1c(-c2ccccc2)c1-c1ccccc1
inactive: Potency [3] | outcome [4] | outcome [5] | Potency [6] | Potency [8] | Potency [9] | Potency [10] | Potency [11] | Potency [12] | Potency [13] | Potency [14] | Potency [15]
active: Potency [1] 1.19 µM | Potency [2] 2.66 µM

O=C(O)c1ccc(Cl)c(Cl)c1
inactive: Potency [1] | Potency [2] | Potency [3] | outcome [4] | outcome [5] | Potency [6] | Potency [8] | Potency [17] | Potency [9] | Potency [10] | Potency [11] | Potency [12] | Potency [19] | Potency [13] | Potency [14] | Potency [15]

CC(=O)N(CC(O)CN(C(C)=O)c1c(I)c(C(=O)NCC(O)CO)c(I)c(C(=O)NCC(O)CO)c1I)c1c(I)c(C(=O)NCC(O)CO)c(I)c(C(=O)NCC(O)CO)c1I (stereo not given)
inactive: Potency [1] | Potency [2] | Potency [3] | outcome [4] | outcome [5] | Potency [6] | Potency [16] | Potency [17] | Potency [10] | Potency [11] | Potency [12] | Potency [18] | Potency [13] | Potency [20] | Potency [14] | Potency [15]

Nc1cnn([C@@H]2O[C@H](CO)[C@@H](O)[C@H]2O)c(=O)n1
inactive: Potency [1] | Potency [2] | Potency [3] | outcome [4] | outcome [5] | Potency [6] | Potency [8] | Potency [16] | Potency [9] | Potency [10] | Potency [11] | Potency [12] | Potency [18] | Potency [19] | Potency [13] | Potency [20] | Potency [14]
active: Potency [17] 1.45 µM

CC(C)C(=O)OCc1ccccc1
inactive: Potency [1] | Potency [2] | Potency [3] | outcome [4] | outcome [5] | Potency [7] | Potency [8] | Potency [16] | Potency [17] | Potency [9] | Potency [10] | Potency [11] | Potency [12] | Potency [18] | Potency [19] | Potency [13]

CCc1ccc(CC)cc1
inactive: Potency [1] | Potency [2] | Potency [3] | outcome [4] | outcome [5] | Potency [6] | Potency [16] | Potency [17] | Potency [9] | Potency [10] | Potency [11] | Potency [18] | Potency [19] | Potency [13] | Potency [20] | Potency [15]

NC1CCN(c2cccc(Cl)n2)CC1
active: Potency [9] 0.41 µM | Potency [10] 0.268 µM
inactive: Potency [1] | Potency [2] | Potency [3] | outcome [4] | outcome [5] | Potency [6] | Potency [8] | Potency [16] | Potency [17] | Potency [11] | Potency [12] | Potency [19] | Potency [13] | Potency [14]

O=S(O)O
inactive: activity change, negative = cytotoxicity [1] -0.591% [at 19 µM] | activity, positive = activation [2] -3.64% [at 19 µM] | activity change [3] -0.296% [at 11.8 µM, stronger effect = higher value] | activation [4] -3.75% [at 15.8 µM] | activation [5] -0.558% [at 11.8 µM] | activation [7] -0.532% [at 13.6 µM] | activity change, negative = cytotoxicity [8] 11.9% [at 13.5 µM] | activity change, negative = cytotoxicity [16] 16.3% [at 13.5 µM] | activation [17] 0.538% [at 13.5 µM] | activity, negative = inhibition [9] -15% [at 12.7 µM] | activation [10] 4.7% [at 15.9 µM] | activity, negative = inhibition [11] 27.3% [at 12.6 µM] | activation [12] 0.709% [at 15.8 µM] | activation [18] 1.33% [at 19 µM] | activity change, negative = inhibition [19] 0.0539% [at 18.9 µM] | Potency [20] | activation [14] 2.66% [at 19 µM]
